Measurements reported in PubChem BioAssay (Tox21).
Results filed as inconclusive are left out. Where a call stands in place of a potency, no number is given. Unmarked numbers belong to inactive results. Activity calls are given as the source filed them. Unless noted, calls follow the shape of the dose curve; as a rule, active = well fitted curve in the direction sought with a large enough effect in the repeat runs; inconclusive = weak or mixed curves; inactive = no such curve, though single readings can be large; an effect the other way counts as inactive or inconclusive.

What was measured:
[1] = qHTS assay to identify small molecule antagonists of the estrogen related receptor (ERR) signaling pathway from Tox21 library - cell viability counter screen (AID 1224834); also: nearly all actives have a fitted effect of over 30% in size
How it was run: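 Cytotoxicity of test substances is gauged in the same ERR cells used for the antagonist screen, after 17.5 h of compound treatment at 37 C, by CellTiter-Fluor fluorescence measured after 30 min.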

[2] = target: Luciferin 4-monooxygenase (Photinus pyralis) (UniProt P08659); assay: qHTS assay to identify small molecule inhibitors of firefly luciferase (AID 1224835); also: nearly all actives have a fitted effect of over 25% in size; also: potency is read from the fitted curve at half-maximal effect; as to activity change, negative = inhibition: series mostly up to about 120 µM
Luciferin 4-monooxygenase (Photinus pyralis), sequence (P08659 whole entry, looked up): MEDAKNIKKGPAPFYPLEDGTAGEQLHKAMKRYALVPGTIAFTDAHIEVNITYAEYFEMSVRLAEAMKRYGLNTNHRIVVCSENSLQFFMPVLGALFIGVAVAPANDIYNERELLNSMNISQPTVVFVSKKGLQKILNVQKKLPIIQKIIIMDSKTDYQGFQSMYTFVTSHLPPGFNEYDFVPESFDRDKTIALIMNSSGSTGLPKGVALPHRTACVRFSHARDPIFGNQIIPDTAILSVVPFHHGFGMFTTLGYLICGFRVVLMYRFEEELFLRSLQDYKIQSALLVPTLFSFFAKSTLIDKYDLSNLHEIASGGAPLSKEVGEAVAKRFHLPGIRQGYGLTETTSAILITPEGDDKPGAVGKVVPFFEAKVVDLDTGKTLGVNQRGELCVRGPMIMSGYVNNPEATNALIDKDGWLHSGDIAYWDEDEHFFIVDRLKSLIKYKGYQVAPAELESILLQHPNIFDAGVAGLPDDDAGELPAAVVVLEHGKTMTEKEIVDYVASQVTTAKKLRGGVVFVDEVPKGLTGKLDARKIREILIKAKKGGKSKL
How it was run: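 Inhibition of purified Photinus luciferase is measured by luminescence. Substrate levels (D-luciferin, ATP) sit at their KM values. Each compound is tested in a concentration series.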

[3] = qHTS assay to identify small molecule agonists of the constitutive androstane receptor (CAR) signaling pathway - cell viability counter screen (AID 1224836); also: series mostly up to about 92 µM; nearly all actives have a fitted effect of over 45% in size
How it was run: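 23 h treatment, 37 C, 5% CO2. Cell line: HepG2 stably expressing hCAR with a CYP2B6-2.2kb construct. Co-treatment: PK11195, 0.75 uM final. Read-out: CellTiter-Fluor fluorescence intensity.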

[4] = qHTS assay to identify small molecule antagonists of the constitutive androstane receptor (CAR) signaling pathway - cell viability counter screen (AID 1224837); also: series mostly up to about 92 µM; nearly all actives have a fitted effect of over 45% in size
How it was run: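 Multiplexed cytotoxicity read-out for the CAR antagonist screen: double-stable HepG2-CYP2B6-hCAR cells co-treated with 50 nM CITCO (final) and compound over 15 concentrations, incubated 23 hr, then assessed by CellTiter-Fluor fluorescence.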

[5] = target: Nuclear receptor subfamily 1 group I member 3 (Homo sapiens) (UniProt Q14994); assay: qHTS assay to identify small molecule antagonists of the constitutive androstane receptor (CAR) signaling pathway (AID 1224838); also: nearly all actives have a fitted effect of over 40% in size
Nuclear receptor subfamily 1 group I member 3 (Homo sapiens), sequence (Q14994 whole entry, looked up): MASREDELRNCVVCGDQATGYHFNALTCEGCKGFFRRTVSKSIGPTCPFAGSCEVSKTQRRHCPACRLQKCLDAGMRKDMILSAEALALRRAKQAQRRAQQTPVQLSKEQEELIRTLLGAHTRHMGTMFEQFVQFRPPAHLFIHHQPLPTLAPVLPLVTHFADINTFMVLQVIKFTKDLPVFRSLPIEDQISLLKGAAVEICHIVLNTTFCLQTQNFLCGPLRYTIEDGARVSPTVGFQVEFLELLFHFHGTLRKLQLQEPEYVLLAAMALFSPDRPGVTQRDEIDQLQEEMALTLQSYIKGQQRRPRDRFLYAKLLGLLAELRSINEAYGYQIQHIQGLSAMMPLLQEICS
How it was run: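 Compounds were titrated across 15 concentrations onto HepG2 cells double-stably expressing hCAR and a CYP2B6-2.2kb reporter, together with 50 nM CITCO (final). After 24 h at 37 C, luciferase activity was measured by luminescence.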

[6] = target: Nuclear receptor subfamily 1 group I member 3 (Homo sapiens) (UniProt Q14994); assay: qHTS assay to identify small molecule agonists of the constitutive androstane receptor (CAR) signaling pathway (AID 1224839); also: nearly all actives have a fitted effect of over 15% in size; also: potency is read from the fitted curve at half-maximal effect;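 as to activation: HepG2 cells stably carrying human CAR and a CYP2B6 luciferase reporter; series mostly up to about 92 µM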
How it was run: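 Compounds tested at 15 concentrations on HepG2 cells stably harbouring hCAR and CYP2B6-2.2kb reporter constructs, co-treated with PK11195 (0.75 uM final), 24 h at 37 C; luminescent reporter signal quantified.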

[7] = qHTS assay to identify small molecule antagonists of the estrogen related receptor signaling pathway with the pleiotropic PPARgamma coactivator (PGC) from Tox21 10K library - cell viability counter screen (AID 1224840; active = well fitted cell-killing curve with a large enough effect in the repeat runs, not every such curve was filed as active; also: nearly all actives have a fitted effect of over 40% in size)
How it was run: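 Step one, plate 2,000 PGC/ERR cells per well; step two, incubate 6 h at 37 C/5% CO2; step three, pin-transfer compounds; step four, incubate 17.5 h; step five, add CellTiter-Fluor and read fluorescence after 30 min.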

[8] = qHTS assay to identify small molecule antagonists of the estrogen related receptor signaling pathway with the pleiotropic PPARgamma coactivator (PGC) from Tox21 10K library (AID 1224841; call rule not given here; also: series mostly up to about 92 µM; actives are mostly falling curves and most rising ones were filed inactive; nearly all actives have a fitted effect of over 50% in size)
How it was run: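 Antagonism in this quantitative HTS is taken from loss of luciferase signal in PGC/ERR cells. Cells (2,000/well) are treated with compounds in DMSO after a 6 h settling period and read by One-Glo luminescence after 18 h.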

[9] = qHTS assay to identify small molecule agonists of the estrogen related receptor signaling pathway with the pleiotropic PPARgamma coactivator (PGC) from Tox21 10K library (AID 1224842); also: nearly all actives have a fitted effect of over 15% in size
How it was run: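 Luminescence from One-Glo (30 min, room temperature) measured after PGC/ERR cells had 18 h at 37 C with pinned compound (23 nL in DMSO). Cells had been seeded at 2,000 per well and pre-incubated 6 h.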

## O=C(NC(=O)c1c(F)cccc1F)Nc1cc(Cl)c(F)c(Cl)c1F
[1]
  Potency: inactive
[2]
  Potency: inactive
[3]
  Potency: inactive
[4]
  Potency: inactive
[5]
  Potency: inactive
[6]
  Potency: inactive
[7]
  Potency: inactive

## N#CN
[1]
  Potency: inactive
[2]
  Potency: inactive
[3]
  Potency: inactive
[4]
  Potency: inactive
[5]
  Potency: inactive
[6]
  Potency: inactive

## CC(O)CCl (centres undefined)
[1]
  Potency: inactive
[2]
  Potency: inactive
[3]
  Potency: inactive
[4]
  Potency: inactive
[5]
  Potency: inactive
[6]
  Potency: inactive
[7]
  Potency: inactive

## CNC(=O)NC(O)C(Cl)(Cl)Cl (centres undefined)
[1]
  Potency: inactive
[2]
  Potency: inactive
[3]
  Potency: inactive
[4]
  Potency: inactive
[5]
  Potency: inactive
[6]
  Potency: inactive

## c1ccc2c(c1)CCNC2
[1]
  Potency: inactive
[2]
  Potency: inactive
[3]
  Potency: inactive
[4]
  Potency: inactive
[5]
  Potency: inactive
[6]
  Potency: inactive
[7]
  Potency: inactive
[8]
  Potency: inactive
[9]
  Potency: inactive

## CCSC(=O)Cl
[1]
  Potency: inactive
[2]
  Potency: inactive
[3]
  Potency: inactive
[4]
  Potency: inactive
[5]
  Potency: inactive
[6]
  Potency: inactive
[7]
  Potency: inactive
[8]
  Potency: inactive
[9]
  Potency: inactive

## Nc1c(Cl)c(F)nc(OCC(=O)O)c1Cl
[1]
  Potency: inactive
[2]
  Potency: inactive
[3]
  Potency: inactive
[4]
  Potency: inactive
[5]
  Potency: inactive
[6]
  Potency: inactive
[7]
  Potency: inactive
[8]
  Potency: inactive
[9]
  Potency: inactive

## BrCCc1ccccc1
[1]
  Potency: inactive
[2]
  Potency: inactive
[3]
  Potency: inactive
[4]
  Potency: inactive
[5]
  Potency: inactive
[6]
  Potency: inactive
[7]
  Potency: inactive
[8]
  Potency: inactive
[9]
  Potency: inactive

## COc1cccc(C=O)c1
[1]
  Potency: inactive
[2]
  Potency: inactive
[3]
  Potency: inactive
[4]
  Potency: inactive
[5]
  Potency: inactive
[6]
  Potency: inactive
[7]
  Potency: inactive
[8]
  Potency: inactive
[9]
  Potency: inactive

## O=C(O)C(Br)(Br)Br
[1]
  Potency: inactive
[2]
  Potency: inactive
[3]
  Potency: inactive
[4]
  Potency: inactive
[5]
  Potency: inactive
[6]
  Potency: inactive
[7]
  Potency: inactive
[8]
  Potency: inactive
[9]
  Potency: inactive

## CCN(CC)CCOC(=O)C(O)(c1ccccc1)c1ccccc1
[1]
  Potency: inactive
[2]
  Potency: inactive
[3]
  Potency: inactive
[4]
  Potency: inactive
[5]
  Potency: inactive
[6]
  Potency: inactive
[7]
  Potency: inactive
[8]
  Potency: inactive
[9]
  Potency: inactive

## N[C@@H](Cc1ccc(Oc2cc(I)c(O)c(I)c2)c(I)c1)C(=O)O
[1]
  Potency: inactive
[2]
  Potency: inactive
[3]
  Potency: inactive
[4]
  Potency: inactive
[5]
  Potency: inactive
[6]
  Potency: inactive
[7]
  Potency: inactive

## Brc1c(Br)c(Br)c(Br)c(Br)c1Br
[1]
  viability change, negative = cytotoxic: 3.18% [at 8.39 µM]
[2]
  activity change, negative = inhibition: -3.44% [at 10.5 µM]
[3]
  viability change, negative = cytotoxic: 3.28% [at 8.39 µM]
[4]
  activity change, negative = cytotoxicity: -3.15% [at 8.39 µM]
[5]
  activity, negative = inhibition: -5.81% [at 8.39 µM]
[6]
  activation: -2.38% [at 8.39 µM]
[7]
  viability change, negative = cytotoxic: -4.4% [at 8.39 µM]

## CCCCS(=O)(=O)Cl
[1]
  Potency: inactive
[2]
  Potency: inactive
[3]
  Potency: inactive
[4]
  Potency: inactive
[5]
  Potency: inactive
[6]
  Potency: inactive
[7]
  Potency: inactive
[8]
  Potency: inactive
[9]
  Potency: inactive

## C[C@]12C=CC(=O)C=C1CC[C@@H]1[C@@H]2CC[C@@]2(C)[C@H]1CC[C@]2(C)O
[1]
  Potency: inactive
[2]
  Potency: inactive
[3]
  Potency: inactive
[4]
  Potency: inactive
[5]
  Potency: inactive
[6]
  Potency: inactive
[7]
  Potency: inactive
[8]
  Potency: inactive
[9]
  Potency: inactive

## COP(=O)(O)OC
[1]
  Potency: inactive
[2]
  Potency: inactive
[3]
  Potency: inactive
[4]
  Potency: inactive
[5]
  Potency: inactive
[6]
  Potency: inactive
[7]
  Potency: inactive

## CC1NCCOC1c1ccccc1 (centres undefined)
[1]
  Potency: inactive
[2]
  Potency: inactive
[3]
  Potency: inactive
[4]
  Potency: inactive
[5]
  Potency: inactive
[6]
  Potency: inactive
[8]
  Potency: inactive
[9]
  Potency: inactive

## Oc1ccc(Cc2ccc(O)cc2)cc1
[1]
  Potency: inactive
[2]
  Potency: 40.2 µM (active)
[3]
  Potency: inactive
[4]
  Potency: inactive
[5]
  Potency: inactive
[6]
  Potency: 54.9 µM (active)
[8]
  Potency: inactive
[9]
  Potency: inactive

## COc1ccc(C=O)cc1O
[1]
  Potency: inactive
[2]
  Potency: inactive
[3]
  Potency: inactive
[4]
  Potency: inactive
[5]
  Potency: inactive
[6]
  Potency: inactive
[7]
  Potency: inactive
[9]
  Potency: inactive

## C=CCCC#N
[1]
  Potency: inactive
[2]
  Potency: inactive
[3]
  Potency: inactive
[4]
  Potency: inactive
[5]
  Potency: inactive
[6]
  Potency: inactive
[7]
  Potency: inactive

## CCOC(=O)Nc1cccc(OC(=O)Nc2ccccc2)c1
[1]
  Potency: inactive
[2]
  Potency: 31.7 µM (active)
[3]
  Potency: inactive
[4]
  Potency: inactive
[5]
  Potency: inactive
[6]
  Potency: 30.6 µM (active)
[7]
  Potency: inactive

## CCCCCCC1CCOC1=O (centres undefined)
[1]
  Potency: inactive
[2]
  Potency: inactive
[3]
  Potency: inactive
[4]
  Potency: inactive
[5]
  Potency: inactive
[6]
  Potency: inactive
[8]
  Potency: inactive
[9]
  Potency: inactive

## O=C(O)c1c(Cl)ccc2cc(Cl)cnc12
[1]
  Potency: inactive
[2]
  Potency: inactive
[3]
  Potency: inactive
[4]
  Potency: inactive
[5]
  Potency: inactive
[6]
  Potency: inactive
[7]
  Potency: inactive

## CC(=O)OCC1=C(C(=O)O)N2C(=O)[C@@H](N)[C@H]2SC1
[1]
  viability change, negative = cytotoxic: 3.81% [at 19 µM]
[2]
  activity change, negative = inhibition: 5.1% [at 23.6 µM]
[3]
  viability change, negative = cytotoxic: 12.6% [at 19 µM]
[4]
  activity change, negative = cytotoxicity: 5.22% [at 19 µM]
[5]
  activity, negative = inhibition: 0.319% [at 19 µM]
[6]
  activation: 4.04% [at 19 µM]
[7]
  viability change, negative = cytotoxic: 9.03% [at 19 µM]
[8]
  activity, negative = inhibition: -8.84% [at 19 µM]
[9]
  activation: -2.61% [at 19 µM]

## C#CCOC(=O)/C=C(C)/C=C/CC(C)CCCC(C)C (centres undefined)
[1]
  Potency: inactive
[2]
  Potency: inactive
[3]
  Potency: inactive
[4]
  Potency: inactive
[5]
  Potency: inactive
[6]
  Potency: inactive
[7]
  Potency: inactive
[8]
  Potency: inactive
[9]
  Potency: inactive
